For 20 molecules, growth inhibition results are on record in PubChem BioAssay (NCI).

A short description of assay [1]: NCI Yeast Anticancer Drug Screen. Data for the rad50 strain (AID 155).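 Note: 0% = growth of vehicle-only cultures of the same strain.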 To be noted: S. cerevisiae rad50 strain growth inhibition; at 50.0 µM; hits give high values. Summed up: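 Relative growth inhibition (compound vs vehicle) was measured in yeast with a defined repair-gene alteration.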
Assay [2] can be described thus: NCI Yeast Anticancer Drug Screen. Data for the mec2-1 strain (AID 157). The conditions noted are these: S. cerevisiae mec2-1 strain, at 50.0 µM, hits give high values. The gist of the method: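 Vehicle-treated cultures served as reference for growth inhibition of compound-exposed mec2-1 yeast.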
The nature of assay [3]: NCI Yeast Anticancer Drug Screen. Data for the sgs1 mgt1 strain (AID 161).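 Note: 0% = growth of cultures given vehicle only.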 The conditions noted are these: S. cerevisiae sgs1 mgt1 strain, at 50.0 µM, hits give high values. Summed up: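 Inhibition of yeast growth, normalised to vehicle-treated controls, is reported for a strain bearing genetic alterations in DNA damage repair.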
Assay [4] can be described thus: NCI Yeast Anticancer Drug Screen. Data for the cln2 rad14 strain (AID 165).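 Note: 0% = growth equal to vehicle treated cultures.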 To be noted: S. cerevisiae cln2 rad14 strain, at 50.0 µM, hits give high values. Summed up:
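Each compound was tested on cln2 rad14 yeast. Inhibition of growth was calculated against vehicle-exposed controls.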

A short description of assay [5]: NCI Yeast Anticancer Drug Screen. Data for the bub3 strain (AID 167). To be noted: S. cerevisiae bub3 mutant strain, at 50.0 µM, hits give high values. The gist of the method:
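Screening used yeast with an engineered genetic alteration affecting cell cycle control. Compound-exposed cultures were compared with vehicle cultures, and reduced growth was taken as inhibition.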

The nature of assay [6]: NCI Yeast Anticancer Drug Screen. Data for the mlh1 rad18 strain (AID 175). To be noted: S. cerevisiae mlh1 rad18 strain growth inhibition; at 50.0 µM; hits give high values. The gist of the method: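 Vehicle-treated cultures served as the reference for growth inhibition in a yeast strain carrying DNA damage repair alterations exposed to each compound.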

Molecules are shown by their SMILES. Compounds without any hit were thinned out: in the full panel of roughly 79,000, 15% have a hit. A number with no mark means an inactive call. The source made the active and inactive calls. Cut-off read from the data, not from the text of the source: active = growth inhibition above about 70%; inactive = the rest.

Regarding `COc1ccc(C(C)CNCc2ccccc2)cc1` (stereo not given), the growth inhibition in assay [1] was 0.3%; in assay [2], -1.35%; in assay [3], 21.1%; in assay [4], -10.8%; in assay [5], -1.7%; in assay [6], -1.45%.
For the molecule `CN(C)C1OCCO1`, the growth inhibition was -8.45% in assay [1]; -36.1% in assay [2]; -11% in assay [3]; 1.4% in assay [4]; -7.05% in assay [5]; -3.35% in assay [6].
In the case of `CCNC(=O)Oc1c(Cl)cc(S(=O)(=O)F)cc1Cl`, the growth inhibition was 43.6% in assay [1]; 22.8% in assay [2]; 32.1% in assay [3]; 12.5% in assay [4]; 16% in assay [5]; 26.4% in assay [6].
As to `O=C(O)CNCP(=O)(O)O`, the growth inhibition in assay [1] was -31.4%; in assay [2], -23.1%; in assay [3], -52.1%; in assay [4], -15.1%; in assay [5], -46.8%; in assay [6] it was -20%.
In the case of `O=C1NC(=O)C(F)(n2cc(F)c(=O)[nH]c2=O)C(O)N1` (stereo not given), the growth inhibition in assay [1] was -47.8%; in assay [2], -31.3%; in assay [3], -10.2%; in assay [4], -40%; in assay [5], -13.4%; in assay [6], -54.9%.
For `Cc1nc2ccccc2c(=O)n1-c1ccccc1Br`, the growth inhibition in assay [1] is 7.35%; in assay [2] it was -13.7%; in assay [3], -6.7%; in assay [4] it was 12.4%; in assay [5], 10.2%; in assay [6], 2.2%.
For the molecule `O=C(O)CCC(=O)CCl`, the growth inhibition is 7% in assay [1]; 1.35% in assay [2]; 1.2% in assay [3]; -12.6% in assay [4]; 0.9% in assay [5]; 1% in assay [6].
For `C[N+]1=C(c2cccnc2/C=N/O)OCC1(C)C`, the growth inhibition in assay [1] was 1.3%; in assay [2] it was -19.4%; in assay [3] it was -13.7%; in assay [4] it was -5.1%; in assay [5], -24.4%; in assay [6] it was -33.1%.
Consider `COc1cc(C2(C)CCCCC2)c(OC)cc1C1(C)CCCCC1`, for which the growth inhibition is -8.1% in assay [1]; 1.25% in assay [2]; 23.4% in assay [3]; -69.2% in assay [4]; 2.75% in assay [5]; 9.15% in assay [6].
As to `CC1=C(C)CN(CCc2c[nH]c3ccccc23)C(C#N)C1` (stereo not given), the growth inhibition in assay [1] was 0.6%; in assay [2] it was 2.3%; in assay [3], 3.95%; in assay [4], 60.5%; in assay [5], 11.9%; in assay [6] it was 12.5%.
In the case of `O=C=Nc1ccc(Cl)cc1`, the growth inhibition in assay [1] was -10.2%; in assay [2], -14.9%; in assay [3], -8.3%; in assay [4] it was -21.4%; in assay [5] it was -2.45%; in assay [6] it was -15.9%.
With `O=S1(F)=NP(N2CC2)(N2CC2)=NP(N2CC2)(N2CC2)=N1` (stereo not given), the growth inhibition is 22.6% in assay [1]; -3.15% in assay [2]; -9.7% in assay [3]; 6.6% in assay [4]; -19.6% in assay [5]; -39.9% in assay [6].
Regarding `CC(Cl)CN1CCCCC1` (stereo not given) (tested in a mixture with another compound), the growth inhibition in assay [1] is 15.2%; in assay [2], 1.25%; in assay [3], 23.8%; in assay [4] it was 7.75%; in assay [5], 3.2%; in assay [6] it was 17.9%.
As to `C=C1C(=O)OC2CC3(C)OC3C3OC3C3=CC(OC3=O)C12` (stereo not given), the growth inhibition is 18.9% in assay [1]; 34.7% in assay [2]; 57.1% in assay [3]; 29.6% in assay [4]; 41.4% in assay [5]; 38.1% in assay [6].
With `COC(=O)C1=C(C)NC(C)=C2C(=O)Oc3ccccc3C12` (stereo not given), the growth inhibition in assay [1] was 4.75%; in assay [2] it was -9.65%; in assay [3], -7.5%; in assay [4], 6.6%; in assay [5], -6.8%; in assay [6] it was 1.4%.
On to `CCOC(=O)P(=O)(OCC)OCC`, for which the growth inhibition was 6.9% in assay [1]; -37.2% in assay [2]; -11% in assay [3]; -1.2% in assay [4]; 4.95% in assay [5]; -1.1% in assay [6].
Turning to `CO[C@H](C)[C@](O)(C(=O)OCC1=CC[N+]2([O-])CC[C@H](O)[C@@H]12)C(C)C` (stereo not given in full), the growth inhibition was 1.75% in assay [1]; -20.2% in assay [2]; 2.35% in assay [3]; 7.25% in assay [4]; -8.95% in assay [5]; -10.2% in assay [6].
For `O=NN1CCCS1(=O)=O`, the growth inhibition is 21.2% in assay [1]; 17.9% in assay [2]; 15.8% in assay [3]; 14.3% in assay [4]; 3.95% in assay [5]; 18.8% in assay [6].
Turning to `[Fe+2].[c-]1[c-][c-][cH-][c-]1.[c-]1[c-][c-][cH-][c-]1.c1cc[c]([Pb]([c]2ccccc2)[c]2ccccc2)cc1`, the growth inhibition in assay [1] is 66.5%; in assay [2], 85% (active); in assay [3], 83.9% (active); in assay [4], 65.5%; in assay [5], 78.3% (active); in assay [6], 87.8% (active).
`C1=C[N-]c2c3c(ccc2=C1)=CC=C[N-]3.C1=C[N-]c2c3c(ccc2=C1)=CC=C[N-]3.C1=C[N-]c2c3c(ccc2=C1)=CC=C[N-]3.[Co+3].[O-][Cl+3]([O-])([O-])O`: the growth inhibition in assay [1] was -8.95%; in assay [2], -16.4%; in assay [3], -22.8%; in assay [4], -26.1%; in assay [5], -1.15%; in assay [6], 8.2%.
